Reference: PubChem BioAssay (Tox21)
Inconclusive results are not listed. Where a call stands in place of a potency, no number is given. Calls of active or inactive are those of the source. Calls come from the whole dose curve; as a rule, active = well fitted cell-killing curve with a large enough effect in the repeat runs; inconclusive = weak or mixed curves, or effect the other way; inactive = flat fitted curve, though single readings scatter.

What was measured:
[1] = cAMP Responsive Elements (CRE) small molecule antagonists, cell-based qHTS assay: qHTS cell viability counter screen (AID 2060913); note: nearly all actives have a fitted effect of over 40% in size
Procedure, shortened: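 HEK293T CRE-bla, 2,000 cells/well, 18 h preincubation; cpd in DMSO + NKH477 0.25 uM final, 3 h 37 C/5% CO2; LiveBLAzer 2 h RT, then CellTiter-Glo 30 min RT, luminescence.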

[2] = cAMP Responsive Elements (CRE) small molecule agonists, cell-based qHTS assay: qHTS cell viability counter screen (AID 2060914);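 note: viability read after 3 h of compound exposure; nearly all actives have a fitted effect of over 50% in size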
Procedure, shortened: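 CRE-bla HEK 293T cells, plated 18 h at 37 °C, were exposed to compounds for 3 h at 37 °C/5% CO2. Viability was then measured in the same wells by CellTiter-Glo luminescence after 30 min at room temperature.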

Compound	Potency [1]	Potency [2]
CC(C)(C)C(=O)C1C(=O)c2ccccc2C1=O	inactive	inactive
CC(C)(Oc1ccc(CCNC(=O)c2ccc(Cl)cc2)cc1)C(=O)O	inactive	inactive
Nc1nc(N)c2nc(-c3ccccc3)c(N)nc2n1	inactive	inactive
O=C(OCC(O)CO)c1ccccc1Nc1ccnc2cc(Cl)ccc12 (stereo not drawn)	inactive	inactive
O=C(O)c1cc(=O)[nH]c(=O)[nH]1	inactive	inactive
CCOC(=O)Cn1cccc1-c1nc(-c2ccc(OC)cc2)c(-c2ccc(OC)cc2)s1	inactive	inactive
C/C=C/CO	inactive	inactive
CCc1ccc(CCOc2ccc(CC3SC(=O)NC3=O)cc2)nc1 (stereo not drawn)	inactive	inactive
C=C[C@@]1(C)CC(=O)[C@]2(O)[C@@]3(C)[C@@H](O)CCC(C)(C)[C@@H]3[C@H](O)[C@H](OC(C)=O)[C@@]2(C)O1	inactive	inactive
